Assay results published in PubChem BioAssay.
For some assays here: Measured potencies and affinities stand elsewhere. Calls of active or inactive are those of the source. Unless noted, the rule behind the calls is not given here.

test system: not listed separately; test: inhibition of 3D7 malaria parasite growth – strain 3D7 (AID 2306);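 note: 0% = DMSO wells and 100% = chloroquine plus artemisinin control wells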; settings: P. falciparum 3D7 erythrocytic growth, LDH absorbance, 72 h; at 2 µM; hits give high values

Row | Compound | growth inhibition
1 | COCCNCc1cccc(-c2ccc(CNC3CCN(Cc4ccccc4)CC3)cc2)c1 | 100% (active)
2 | CCC(C)C#Cc1c(C)nc(N)nc1N (stereo not given) | 96% (active)
3 | Cc1cc(NC(=O)NCCN2CCC(NS(=O)(=O)c3ccccc3Cl)C2)c2ccccc2n1 (stereo not given) | 97% (active)
4 | O=C(CCc1ccccc1)NC(c1ccc(Cl)cc1)c1ccc2cccnc2c1O (stereo not given) | 95% (active)
5 | Fc1ccc2nc(-c3ccc(-c4cccc(CN5CCCCC5)c4)cc3)[nH]c2c1 | 100% (active)
6 | O=C(Nc1ccc(-c2nc3ccccc3[nH]2)cc1)C1CCCN(C2CCC2)C1 (stereo not given) | 90% (active)
7 | NC(=O)C1CCN(Cc2ccc(-c3ccc(-c4nc5ccc(C(F)(F)F)cc5[nH]4)cc3)cc2)CC1 | 100% (active)
8 | COc1ccc(-c2cccc(NC(=O)c3ccc(Cl)cc3)c2)cc1CNC(C)C | 101% (active)
9 | COc1ccc(CNC2CCN(C)CC2)cc1-c1ccc(S(=O)(=O)NCCc2ccccn2)c(F)c1 | 101% (active)
10 | Cc1cnc(NCCc2ccc(F)cc2)nc1N[C@@H](CC(C)C)C(=O)Nc1ccccc1 | 87% (active)
11 | Oc1ccc(Br)cc1-c1nc2ccc(Cl)cc2nc1-c1cc(Br)ccc1O | 100% (active)
12 | COc1ccc(CNC2CCN(C)CC2)cc1-c1cccc(S(=O)(=O)NCc2ccccc2)c1 | 101% (active)
13 | CC[C@H](C)CNC(=O)c1ccnc(-c2ccc(CNCCCc3ccccc3)cc2)c1 | 101% (active)
14 | CS(=O)(=O)c1ccc2nc(-c3cc(-c4ccc(OCCN5CCOCC5)cc4)cnc3N)[nH]c2c1 | 100% (active)
15 | Cc1ccc2[nH]c3ccccc3c(=O)c2c1 | 93% (active)
16 | Cc1ccc(-c2nnc3c4ccccc4c(C)nn23)cc1S(=O)(=O)N1CCN(CCO)CC1 | 85% (active)
17 | Cc1cc(N2CCN(C3CCCCC3)CC2)nc2cccc(O)c12 | 101% (active)
18 | CC(C)C[C@H](NC(=O)[C@H](Cc1ccccc1)NC(=O)CCN1C(=O)COc2ccc(C(=O)O)cc21)C(=O)NC(CC1CCCCC1)C(O)CC(=O)NCCCn1ccnc1 (stereo not given in full) | 99% (active)
19 | COc1c(C2=CCN(CCCCNC(=O)c3ccc(-c4ccc(C#N)cc4)cc3)CC2)c(C)cc2c1C(C)(C)CCC2(C)C | 92% (active)
20 | Cc1cc(N2CCC(NS(=O)(=O)c3ccccc3)CC2)nc(Nc2cccc(C#N)c2)n1 | 93% (active)

Row | Compound | growth inhibition
21 | O=C(Nc1ccc(Cl)cn1)c1sc2ccccc2c1O | 99% (active)
22 | Cc1ccc(NC(=O)NC2CCN(CCC(NC(=O)Cc3ccccc3)c3ccc(Cl)c(Cl)c3)CC2)cc1 (stereo not given) | 100% (active)
23 | Cc1cc(N)c2cc(NC(=O)c3cccc4ccccc34)ccc2n1 | 98% (active)
24 | Cc1cc(NCCCN2CCCC2=O)n2c(nc3ccccc32)c1C#N | 93% (active)
25 | COc1ccc(F)cc1-c1cccc(CNC2CCN(CC3Cn4c(=O)ccc5ccc(F)c3c54)CC2)c1 (stereo not given) | 100% (active)
26 | NC(=O)C1CCN(Cc2cccc(-c3cccc(-c4nc5ccc(C(F)(F)F)cc5[nH]4)c3)c2)CC1 | 100% (active)
27 | O=C(/C=C/c1ccc(F)cc1)NC1CCC(CCN2CCc3ccc(-n4cccn4)cc3CC2)CC1 (stereo not given) | 89% (active)
28 | Cc1cccc2[nH]c(-c3cccc(-c4ccc(C(=O)N5CCCCC5C(C)O)cc4)c3)nc12 (stereo not given) | 100% (active)
29 | COc1ccc(N2CCN(CCCN3CCN(C(=O)c4ccc(/C=C/c5ccc(Cl)c(Cl)c5)cc4)CC3)CC2)c(OC)c1 | 93% (active)
30 | C[C@@H](Oc1cc(-n2cnc3ccc(NC(=O)CCN4CCCCC4)cc32)sc1C(N)=O)c1ccccc1Cl | 101% (active)
31 | Cc1ccc(CCC(C)NCC(O)c2cccc(C(F)(F)F)c2)cc1 (stereo not given) | 99% (active)
32 | O=C(NCc1cccc(C(F)(F)F)c1)C(c1cc2ccccc2o1)N1CCN(C(c2ccccc2)c2ccccc2)CC1 (stereo not given) | 91% (active)
33 | COc1ccc(Cl)cc1N1CCN(CCCNC(=O)c2ccc(-c3nc4ccc(C(F)(F)F)cc4[nH]3)c(C)c2)CC1 | 95% (active)
34 | CCCCOC(=O)C1=C(C)NC2=C(C(=O)CCC2)C1c1ccc(OC)c(Br)c1 (stereo not given) | 93% (active)
35 | Cc1cccc(-c2ccc3c(c2)CC(NCc2cccc(-n4ccnc4)c2)C3)c1 (stereo not given) | 101% (active)
36 | CNC(=O)c1ccccc1Nc1nc(Nc2cccnc2)ncc1C | 93% (active)
37 | CC(C)(C)S[C@H]1S[C@H](SC(C)(C)C)[C@@H](OC(=O)c2ccccc2)C(OC(=O)c2ccccc2)[C@H]1OC(=O)c1ccccc1 (stereo not given in full) | 95% (active)
38 | CSC1=NC(=Nc2ccccc2C)C2(CCC(C(C)(C)C)CC2)N1c1ccccc1Cl (stereo not given) | 96% (active)
39 | O=C(Nc1ccc(F)cc1)c1cnc(N2CCN(c3ccncc3)CC2)c(Cl)c1 | 100% (active)
40 | CC1Cc2ccccc2N1CC(=O)Nc1cc(C(F)(F)F)ccc1-n1cncn1 (stereo not given) | 97% (active)

target: Calcium-dependent protein kinase 1 (Plasmodium falciparum (isolate 3D7)) (UniProt P62344); test: PfCDPK1 kinase inhibitors, biochemical, TCAMS library (AID 1159585; cut-off not given, nearly all actives have IC50 up to about 0.98 µM;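 note: inhibitors leave more ATP so luminescence rises with inhibition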); settings: recombinant PfCDPK1, Kinase-Glo ATP depletion luminescence
Sequence (P62344 whole entry, looked up): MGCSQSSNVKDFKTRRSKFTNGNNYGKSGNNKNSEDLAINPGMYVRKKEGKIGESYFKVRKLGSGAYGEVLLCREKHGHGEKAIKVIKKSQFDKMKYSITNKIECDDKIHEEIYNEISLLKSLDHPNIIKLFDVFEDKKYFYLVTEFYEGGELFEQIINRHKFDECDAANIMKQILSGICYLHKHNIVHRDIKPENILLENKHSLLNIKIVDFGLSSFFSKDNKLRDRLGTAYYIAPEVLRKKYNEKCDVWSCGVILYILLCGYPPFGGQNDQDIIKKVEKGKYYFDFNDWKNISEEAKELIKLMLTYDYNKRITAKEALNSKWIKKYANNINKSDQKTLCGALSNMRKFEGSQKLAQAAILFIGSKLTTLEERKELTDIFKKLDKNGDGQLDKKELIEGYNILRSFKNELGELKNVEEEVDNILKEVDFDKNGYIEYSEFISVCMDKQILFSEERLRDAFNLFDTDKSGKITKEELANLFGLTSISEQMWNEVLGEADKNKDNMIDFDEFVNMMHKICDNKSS

Row | Compound | outcome
41 | COCCNCc1cccc(-c2ccc(CNC3CCN(Cc4ccccc4)CC3)cc2)c1 | inactive
42 | CCC(C)C#Cc1c(C)nc(N)nc1N (stereo not given) | inactive
43 | Cc1cc(NC(=O)NCCN2CCC(NS(=O)(=O)c3ccccc3Cl)C2)c2ccccc2n1 (stereo not given) | inactive
44 | O=C(CCc1ccccc1)NC(c1ccc(Cl)cc1)c1ccc2cccnc2c1O (stereo not given) | inactive
45 | Fc1ccc2nc(-c3ccc(-c4cccc(CN5CCCCC5)c4)cc3)[nH]c2c1 | inactive
46 | O=C(Nc1ccc(-c2nc3ccccc3[nH]2)cc1)C1CCCN(C2CCC2)C1 (stereo not given) | inactive
47 | NC(=O)C1CCN(Cc2ccc(-c3ccc(-c4nc5ccc(C(F)(F)F)cc5[nH]4)cc3)cc2)CC1 | inactive
48 | COc1ccc(-c2cccc(NC(=O)c3ccc(Cl)cc3)c2)cc1CNC(C)C | inactive
49 | COc1ccc(CNC2CCN(C)CC2)cc1-c1ccc(S(=O)(=O)NCCc2ccccn2)c(F)c1 | inactive
50 | Cc1cnc(NCCc2ccc(F)cc2)nc1N[C@@H](CC(C)C)C(=O)Nc1ccccc1 | inactive
51 | Oc1ccc(Br)cc1-c1nc2ccc(Cl)cc2nc1-c1cc(Br)ccc1O | inactive
52 | COc1ccc(CNC2CCN(C)CC2)cc1-c1cccc(S(=O)(=O)NCc2ccccc2)c1 | inactive
53 | CC[C@H](C)CNC(=O)c1ccnc(-c2ccc(CNCCCc3ccccc3)cc2)c1 | inactive
54 | CS(=O)(=O)c1ccc2nc(-c3cc(-c4ccc(OCCN5CCOCC5)cc4)cnc3N)[nH]c2c1 | inactive
55 | Cc1ccc2[nH]c3ccccc3c(=O)c2c1 | inactive
56 | Cc1ccc(-c2nnc3c4ccccc4c(C)nn23)cc1S(=O)(=O)N1CCN(CCO)CC1 | inactive
57 | Cc1cc(N2CCN(C3CCCCC3)CC2)nc2cccc(O)c12 | inactive
58 | CC(C)C[C@H](NC(=O)[C@H](Cc1ccccc1)NC(=O)CCN1C(=O)COc2ccc(C(=O)O)cc21)C(=O)NC(CC1CCCCC1)C(O)CC(=O)NCCCn1ccnc1 (stereo not given in full) | inactive
59 | COc1c(C2=CCN(CCCCNC(=O)c3ccc(-c4ccc(C#N)cc4)cc3)CC2)c(C)cc2c1C(C)(C)CCC2(C)C | inactive
60 | Cc1cc(N2CCC(NS(=O)(=O)c3ccccc3)CC2)nc(Nc2cccc(C#N)c2)n1 | inactive

Row | Compound | outcome
61 | O=C(Nc1ccc(Cl)cn1)c1sc2ccccc2c1O | inactive
62 | Cc1ccc(NC(=O)NC2CCN(CCC(NC(=O)Cc3ccccc3)c3ccc(Cl)c(Cl)c3)CC2)cc1 (stereo not given) | inactive
63 | Cc1cc(N)c2cc(NC(=O)c3cccc4ccccc34)ccc2n1 | inactive
64 | Cc1cc(NCCCN2CCCC2=O)n2c(nc3ccccc32)c1C#N | inactive
65 | COc1ccc(F)cc1-c1cccc(CNC2CCN(CC3Cn4c(=O)ccc5ccc(F)c3c54)CC2)c1 (stereo not given) | inactive
66 | NC(=O)C1CCN(Cc2cccc(-c3cccc(-c4nc5ccc(C(F)(F)F)cc5[nH]4)c3)c2)CC1 | inactive
67 | O=C(/C=C/c1ccc(F)cc1)NC1CCC(CCN2CCc3ccc(-n4cccn4)cc3CC2)CC1 (stereo not given) | inactive
68 | Cc1cccc2[nH]c(-c3cccc(-c4ccc(C(=O)N5CCCCC5C(C)O)cc4)c3)nc12 (stereo not given) | inactive
69 | COc1ccc(N2CCN(CCCN3CCN(C(=O)c4ccc(/C=C/c5ccc(Cl)c(Cl)c5)cc4)CC3)CC2)c(OC)c1 | inactive
70 | C[C@@H](Oc1cc(-n2cnc3ccc(NC(=O)CCN4CCCCC4)cc32)sc1C(N)=O)c1ccccc1Cl | inactive
71 | Cc1ccc(CCC(C)NCC(O)c2cccc(C(F)(F)F)c2)cc1 (stereo not given) | inactive
72 | O=C(NCc1cccc(C(F)(F)F)c1)C(c1cc2ccccc2o1)N1CCN(C(c2ccccc2)c2ccccc2)CC1 (stereo not given) | inactive
73 | COc1ccc(Cl)cc1N1CCN(CCCNC(=O)c2ccc(-c3nc4ccc(C(F)(F)F)cc4[nH]3)c(C)c2)CC1 | inactive
74 | CCCCOC(=O)C1=C(C)NC2=C(C(=O)CCC2)C1c1ccc(OC)c(Br)c1 (stereo not given) | inactive
75 | Cc1cccc(-c2ccc3c(c2)CC(NCc2cccc(-n4ccnc4)c2)C3)c1 (stereo not given) | inactive
76 | CNC(=O)c1ccccc1Nc1nc(Nc2cccnc2)ncc1C | inactive
77 | CC(C)(C)S[C@H]1S[C@H](SC(C)(C)C)[C@@H](OC(=O)c2ccccc2)C(OC(=O)c2ccccc2)[C@H]1OC(=O)c1ccccc1 (stereo not given in full) | inactive
78 | CSC1=NC(=Nc2ccccc2C)C2(CCC(C(C)(C)C)CC2)N1c1ccccc1Cl (stereo not given) | inactive
79 | O=C(Nc1ccc(F)cc1)c1cnc(N2CCN(c3ccncc3)CC2)c(Cl)c1 | inactive
80 | CC1Cc2ccccc2N1CC(=O)Nc1cc(C(F)(F)F)ccc1-n1cncn1 (stereo not given) | inactive
